Several values for one entry are separate records, joined by “and”; a condition that tells them apart may be missing. Identical values can stand only once. Inconclusive results are not listed. Activity calls are given as the source filed them. Calls come from the whole dose curve; as a rule, active = well fitted inhibition curve with a large enough effect; inconclusive = small, poorly fitted or top-dose-only effect; inactive = flat fitted curve, though single readings scatter.
% is set by controls: 0 for no effect and ±100 for the full control effect.

The subject of the assay is KB-3-1. The assay is described as follows: Cytotoxic Profiling of Annotated Libraries Using Quantitative High-Throughput Screening (AID 1296008). Note: nearly all actives have a fitted effect of over 60% in size. The settings on record: Five cell lines viability, CellTiter-Glo ATP luminescence, 48-72 h; max response: stronger effect = lower value. A digest of the protocol: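 Cytotoxicity was measured as CellTiter-Glo ATP luminescence, read after 10 min at room temperature. Compound treatment of the cells lasted 48 or 72 hr at 37 degrees Celsius in a qHTS format.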
For orientation: In ATP-based viability assays light output follows the ATP content of the culture.
With `CCC[C@@H]1C[C@@H](C(=O)N[C@@H]([C@H]2O[C@H](SC)[C@H](O)[C@@H](O)[C@H]2O)[C@H](C)Cl)N(C)C1`, the max response is 4.39% (inactive). For `CC(=O)Oc1cc(C(F)(F)F)ccc1C(=O)O` the value was 0.097% (inactive); for `C[C@@H]1C[C@H]2[C@@H]3CCC4=CC(=O)C=C[C@]4(C)[C@@]3(F)[C@@H](O)C[C@]2(C)[C@@]1(O)C(=O)COC(=O)c1cccc(S(=O)(=O)O)c1`, 21.4% (inactive); for `COC(=O)[C@H]1[C@H]2C[C@@H]3c4[nH]c5cc(OC)ccc5c4CCN3C[C@H]2C[C@H](OC)[C@@H]1OC`, 14.2% (inactive).

As for `CC1(C)C(\C=C/C=C\C=C/C=C2/N(CCCCS(=O)(=O)O)c3ccc4ccccc4c3C2(C)C)=[N+](CCCCS(=O)(=O)[O-])c2ccc3ccccc3c21`, the max response is -6.53% (inactive). Consider `CC(=O)c1ccc2c(c1)N(CCCN1CCN(CCO)CC1)c1ccccc1S2`, for which the max response was 1.1% (inactive). Consider `CN(C)C(=O)CCSC(SCCC(=O)O)c1cccc(/C=C/c2ccc3ccc(Cl)cc3n2)c1` (configuration not stated), for which the max response is -15.2% (inactive). The value for `CC/C=C\C/C=C\C/C=C\C/C=C\C/C=C\C/C=C\CCC(=O)O` was 0.95% (inactive).

On to `CN1C(=O)C[C@@H](C(=O)N[C@@H](Cc2cnc[nH]2)C(=O)N2CCC[C@H]2C(N)=O)NC1=O`, for which the max response is 5.84% (inactive). With `CS(=O)(=O)OCC(O)C(O)COS(C)(=O)=O` (configuration not stated), the max response was -18.1% (inactive). Consider `CC(CC=O)CCCC(C)(C)O` (configuration not stated), for which the max response was 7.65% (inactive). With `COC(=O)[C@@H](N)CS`, the max response was -3.99% (inactive).

Turning to `NC(=O)[C@H]1O[C@@H](O)[C@H](O)[C@@H](O)[C@@H]1O`, the max response is 4.29% (inactive). The value for `CC(C)(C)NC[C@H](O)COc1ccccc1C1CCCC1` was 1.39% (inactive); that for `CC(=O)Nc1c(I)c(C(=O)O)c(I)c(N(C)C(C)=O)c1I` was 3.77% (inactive); that for `OCl` was 19.8% (inactive). Consider `CCCc1ccc(C(=O)O)cc1`, for which the max response is 8.62% (inactive). On to `CC(C)(COP(=O)(O)OP(=O)(O)OC[C@H]1O[C@@H](n2cnc3c(N)ncnc32)[C@H](O)[C@@H]1OP(=O)(O)O)C(O)C(=O)NCCC(=O)NCCS` (some centres not stated), for which the max response is 7.71% (inactive). As to `C=C(C)C1CC=C(C)CC1` (configuration not stated), the max response is 7.51% (inactive). The value for `Cc1ccc(S(=O)(=O)NC(=O)N[C@@H](C)Cc2ccccc2)cc1` was 4.03% (inactive); that for `Nc1ncnc2c1ncn2[C@H]1CC[C@@H](CO)O1` was -2.72% (inactive); that for `O=C1c2ccccc2CN2C(=O)c3ccccc3CN12` was 1.75% (inactive). The value for `CC(C)(C)NCC(O)CSc1nc(-c2ccc(C(N)=O)s2)cs1` (configuration not stated) was 15.3% (inactive). The value for `Cc1c(C)c2c(c(C)c1OC(=O)CCC(=O)O)CC[C@@](C)(CCC[C@H](C)CCC[C@H](C)CCCC(C)C)O2` was 3.34% (inactive); that for `C[C@@H]1C/C=C/C=C/C=C/C=C/[C@H](O[C@@H]2O[C@H](C)[C@@H](O)[C@H](N)[C@@H]2O)C[C@@H]2O[C@](O)(C[C@@H](O)C[C@H]3O[C@@H]3/C=C/C(=O)O1)C[C@H](O)[C@H]2C(=O)O` was 3.94% (inactive). With `Oc1cccc(O)c1O`, the max response was 0.0163% (inactive). As for `C=C1[C@@H]2CC[C@@H](C2)C1(C)C`, the max response was -10.2% (inactive).

With `CCN(CC)CCOC[C@H]1O[C@@H](O)[C@H](OCCN(CC)CC)[C@@H](O)[C@@H]1O`, the max response is 8.48% (inactive). With `O=C(CCCN1CCN2CCCC2C1)c1ccc(F)cc1` (configuration not stated), the max response is 3.11% (inactive). In the case of `COc1ccc(-c2noc(CC(=O)O)c2-c2ccc(OC)cc2)cc1`, the max response is 2.01% (inactive).

Turning to `CC(C)CN(C[C@@H](OP(=O)(O)O)[C@H](Cc1ccccc1)NC(=O)O[C@H]1CCOC1)S(=O)(=O)c1ccc(N)cc1`, the max response is 1.96% (inactive). For `C(=C\c1ccncc1)/c1ccccc1` the value was 1.91% (inactive) and -0.505% (inactive). On to `O=C(O)C1=C(CSc2nnnn2CS(=O)(=O)O)CS[C@@H]2[C@H](NC(=O)[C@H](O)c3ccccc3)C(=O)N12`, for which the max response was 3.59% (inactive). For `COc1ccc2cc([C@H](C)CO)ccc2c1` the value was 0.171% (inactive). Turning to `O=C1c2ccccc2C(=O)C1c1ccc(F)cc1`, the max response was -8.05% (inactive). For `O=C(O)CCC/C=C\C[C@@H]1[C@@H](/C=C/[C@@H](O)COc2cccc(C(F)(F)F)c2)[C@H](O)C[C@@H]1O` the value was -14.2% (inactive); for `NC(Cc1ccccc1)C(=O)O` (configuration not stated), 4.99% (inactive).

Values taken from PubChem BioAssay (NCATS).
